The values that follow come from PubChem BioAssay (NCI).

The nature of test [1]: NCI Yeast Anticancer Drug Screen. Data for the rad50 strain (AID 155).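 Also: 0% = growth of vehicle-only cultures of the same strain.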 The following applies: S. cerevisiae rad50 strain growth inhibition, active compounds read high. A digest of the protocol:
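Genetically altered yeast (DNA repair pathway); compound treatment; growth inhibition vs vehicle ctrl.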

The nature of test [2]: NCI Yeast Anticancer Drug Screen. Data for the mec2-1 strain (AID 157). The following applies: S. cerevisiae mec2-1 strain, active compounds read high. Put shortly: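 Strain: mec2-1 (DNA repair/cell cycle alteration). Compound exposure, then growth measured; inhibition expressed relative to vehicle.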
The nature of test [3]: NCI Yeast Anticancer Drug Screen. Data for the sgs1 mgt1 strain (AID 161).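 Also: 0% = growth of cultures given vehicle only.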 The following applies: S. cerevisiae sgs1 mgt1 strain, active compounds read high. A digest of the protocol: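 Test agents were incubated with a DNA-repair-mutant yeast strain. Growth was then read and compared against vehicle-treated controls.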
Test [4] can be described thus: NCI Yeast Anticancer Drug Screen. Data for the cln2 rad14 strain (AID 165).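 Also: 0% = growth equal to vehicle treated cultures.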 The following applies: S. cerevisiae cln2 rad14 strain, active compounds read high. A digest of the protocol: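 Compounds are applied to the cln2 rad14 yeast strain, and growth is then compared with that of vehicle-treated cultures to give inhibition.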
Test [5] is described as follows: NCI Yeast Anticancer Drug Screen. Data for the bub3 strain (AID 167). The following applies: S. cerevisiae bub3 mutant strain, active compounds read high. A digest of the protocol:
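Yeast carrying a defined mutation is treated with each compound, and growth is compared with that of vehicle-exposed cells to give inhibition.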

The nature of test [6]: NCI Yeast Anticancer Drug Screen. Data for the mlh1 rad18 strain (AID 175). The following applies: S. cerevisiae mlh1 rad18 strain growth inhibition, active compounds read high. A digest of the protocol:
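Read-out is yeast growth inhibition, calculated against vehicle-only controls. The compound was applied to a strain engineered with DNA damage repair alterations.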

Where [7] appears, read: at 5.0 µM (retest, dose inferred, filed as 0.5).
Setting [8] is: at 50.0 µM (retest, dose inferred, filed as 5.0).

About 79,000 compounds went through this panel and 15% of them were active in at least one assay; those are over-represented in the sample as a whole. Unmarked numbers belong to inactive results. Active and inactive are the calls of the source. Rule as the data show it: active = growth inhibition above about 70%; inactive = the rest.

For the compound `O=[N+]([O-])c1ccc(N2CCOCC2)c2c1no[n+]2[O-]`, the growth inhibition was 98% (active) in test [1] (setting [7]); 99% (active) in test [1] (setting [8]); 90.9% (active) in test [1] (at 50.0 µM); 99% (active) in test [2] (setting [7]); 100% (active) in test [2] (setting [8]); 94% (active) in test [2] (at 50.0 µM). Also, the growth inhibition in test [3] (setting [7]) was 94% (active); in test [3] (setting [8]), 99% (active); in test [3] (at 50.0 µM) it was 89% (active); in test [4] (setting [7]), 55%; in test [4] (setting [8]), 99% (active); in test [4] (at 50.0 µM), 74% (active). Further, the growth inhibition in test [5] (setting [7]) is 91% (active); in test [5] (setting [8]), 99% (active); in test [5] (at 50.0 µM), 92.2% (active); in test [6] (setting [7]), 98% (active); in test [6] (setting [8]), 99% (active); in test [6] (at 50.0 µM), 84.2% (active).
`Nc1ccc(C(=O)O)c(C(=O)O)c1.[Cl][Sn]([Cl])([Cl])[Cl]`: the growth inhibition was 3% in test [1] (setting [7]); -9% in test [1] (setting [8]); 48% in test [1] (at 50.0 µM); 3% in test [2] (setting [7]); 46% in test [2] (setting [8]); 59.6% in test [2] (at 50.0 µM). The growth inhibition was 8% in test [3] (setting [7]); 36% in test [3] (setting [8]); 53.7% in test [3] (at 50.0 µM); -4% in test [4] (setting [7]); -21% in test [4] (setting [8]); 76.1% (active) in test [4] (at 50.0 µM). Further, the growth inhibition is 1% in test [5] (setting [7]); -2% in test [5] (setting [8]); 80.8% (active) in test [5] (at 50.0 µM); -3% in test [6] (setting [7]); 20% in test [6] (setting [8]); 40.4% in test [6] (at 50.0 µM).
Turning to `CC12CCC3C(CCC4Cc5nc6nnnn6cc5CC43C)C1CCC2O` (stereo not given), the growth inhibition was 4% in test [1] (setting [7]); 79% (active) in test [1] (setting [8]); 55% in test [1] (at 50.0 µM); 20% in test [2] (setting [7]); 71% (active) in test [2] (setting [8]); 40.9% in test [2] (at 50.0 µM). The growth inhibition is 14% in test [3] (setting [7]); 85% (active) in test [3] (setting [8]); 51% in test [3] (at 50.0 µM); 4% in test [4] (setting [7]); 44% in test [4] (setting [8]); 29.6% in test [4] (at 50.0 µM). Besides, the growth inhibition is 2% in test [5] (setting [7]); 38% in test [5] (setting [8]); 53.8% in test [5] (at 50.0 µM); 11% in test [6] (setting [7]); 82% (active) in test [6] (setting [8]); 47% in test [6] (at 50.0 µM).
Turning to `Cc1cc(N(CCCl)CCCl)ccc1C1N(Cc2ccc(Cl)cc2Cl)CCCN1Cc1ccc(Cl)cc1Cl`, the growth inhibition is 42% in test [1] (setting [7]); 85% (active) in test [1] (setting [8]); 40.5% in test [1] (at 50.0 µM); -4% in test [2] (setting [7]); 65% in test [2] (setting [8]); 18.2% in test [2] (at 50.0 µM). Besides, the growth inhibition in test [3] (setting [7]) is 25%; in test [3] (setting [8]), 91% (active); in test [3] (at 50.0 µM), 57.5%; in test [4] (setting [7]), 14%; in test [4] (setting [8]) it was 60%; in test [4] (at 50.0 µM), 14.4%. Besides, the growth inhibition is 22% in test [5] (setting [7]); 92% (active) in test [5] (setting [8]); 16.1% in test [5] (at 50.0 µM); 18% in test [6] (setting [7]); 96% (active) in test [6] (setting [8]); 52.2% in test [6] (at 50.0 µM).
Consider `O=C1C(CCl)(CCl)CCC12CNC(Cl)(Cl)C2` (stereo not given), for which the growth inhibition is -1% in test [1] (setting [7]); 0% in test [1] (setting [8]); 6.8% in test [1] (at 50.0 µM); -1% in test [2] (setting [7]); 4% in test [2] (setting [8]); 15.8% in test [2] (at 50.0 µM). Further, the growth inhibition was 1% in test [3] (setting [7]); 0% in test [3] (setting [8]); 21.6% in test [3] (at 50.0 µM); 1% in test [4] (setting [7]); 5% in test [4] (setting [8]); 39.6% in test [4] (at 50.0 µM). The growth inhibition in test [5] (setting [7]) is -3%; in test [5] (setting [8]), -5%; in test [5] (at 50.0 µM), 23.2%; in test [6] (setting [7]), -1%; in test [6] (setting [8]) it was 0%; in test [6] (at 50.0 µM), 28.8%.
For the compound `O=C(O)c1ccccc1.[Zn+2]`, the growth inhibition in test [1] (setting [7]) is 1%; in test [1] (setting [8]), -5%; in test [1] (at 50.0 µM) it was 19.4%; in test [2] (setting [7]) it was 3%; in test [2] (setting [8]), -10%; in test [2] (at 50.0 µM), 8.6%. The growth inhibition in test [3] (setting [7]) was 4%; in test [3] (setting [8]), 9%; in test [3] (at 50.0 µM), 15.5%; in test [4] (setting [7]), -3%; in test [4] (setting [8]), -21%; in test [4] (at 50.0 µM) it was -74.6%. Moreover, the growth inhibition was -8% in test [5] (setting [7]); -1% in test [5] (setting [8]); 45.6% in test [5] (at 50.0 µM); 6% in test [6] (setting [7]); 10% in test [6] (setting [8]); 1.9% in test [6] (at 50.0 µM).
Consider `C#CC1(OC(C)=O)CCC2C3CC=C4C=C(OC(C)=O)CCC4(C)C3CCC21C` (stereo not given), for which the growth inhibition was 16% in test [1] (setting [7]); 48% in test [1] (setting [8]); 90.5% (active) in test [1] (at 50.0 µM); -1% in test [2] (setting [7]); 17% in test [2] (setting [8]); 40.2% in test [2] (at 50.0 µM). The growth inhibition in test [3] (setting [7]) is 2%; in test [3] (setting [8]) it was 56%; in test [3] (at 50.0 µM), 86.9% (active); in test [4] (setting [7]), 10%; in test [4] (setting [8]) it was 15%; in test [4] (at 50.0 µM) it was -0.6%. The growth inhibition in test [5] (setting [7]) is 1%; in test [5] (setting [8]), 3%; in test [5] (at 50.0 µM) it was 13.9%; in test [6] (setting [7]) it was 2%; in test [6] (setting [8]) it was -4%; in test [6] (at 50.0 µM), 61.1%.
Turning to `Nc1nc(N)c(-c2ccc(Cl)c(Cl)c2)c(COc2cccc(CNS(=O)(=O)c3cccc(S(=O)(=O)F)c3)c2)n1`, the growth inhibition in test [1] (setting [7]) is -6%; in test [1] (setting [8]) it was 92% (active); in test [1] (at 50.0 µM), 89.5% (active); in test [2] (setting [7]), -4%; in test [2] (setting [8]), 70% (active); in test [2] (at 50.0 µM) it was 92.4% (active). The growth inhibition was -1% in test [3] (setting [7]); 85% (active) in test [3] (setting [8]); 66.2% in test [3] (at 50.0 µM); -15% in test [4] (setting [7]); 60% in test [4] (setting [8]); 77.2% (active) in test [4] (at 50.0 µM). The growth inhibition was -4% in test [5] (setting [7]); 62% in test [5] (setting [8]); 88.8% (active) in test [5] (at 50.0 µM); -3% in test [6] (setting [7]); 83% (active) in test [6] (setting [8]); 96.3% (active) in test [6] (at 50.0 µM).
Turning to `C/C=C(\C)C(=O)OC1CC(C)(C)CC2C3=CCC4C5(C)CCC(=O)C(C)(C)C5CCC4(C)C3(C)CCC12C(=O)O` (stereo not given) (tested in a mixture with another compound), the growth inhibition is 1% in test [1] (setting [7]); 78% (active) in test [1] (setting [8]); 86% (active) in test [1] (at 50.0 µM); -9% in test [2] (setting [7]); 70% (active) in test [2] (setting [8]); 84.7% (active) in test [2] (at 50.0 µM). The growth inhibition in test [3] (setting [7]) is 5%; in test [3] (setting [8]), 77% (active); in test [3] (at 50.0 µM), 89.2% (active); in test [4] (setting [7]), 38%; in test [4] (setting [8]) it was 88% (active); in test [4] (at 50.0 µM), 87.9% (active). Further, the growth inhibition is 1% in test [5] (setting [7]); 82% (active) in test [5] (setting [8]); 86% (active) in test [5] (at 50.0 µM); 26% in test [6] (setting [7]); 82% (active) in test [6] (setting [8]); 84.3% (active) in test [6] (at 50.0 µM).
For the compound `Cc1sc(Cc2ccccc2)nc1-c1ccc(N=Cc2ccc(N(CCCl)CCCl)cc2)cc1`, the growth inhibition is 20% in test [1] (setting [7]); 95% (active) in test [1] (setting [8]); 96.2% (active) in test [1] (at 50.0 µM); 2% in test [2] (setting [7]); 98% (active) in test [2] (setting [8]); 93.8% (active) in test [2] (at 50.0 µM). Besides, the growth inhibition in test [3] (setting [7]) is -108%; in test [3] (setting [8]), 98% (active); in test [3] (at 50.0 µM) it was 96% (active); in test [4] (setting [7]), -1%; in test [4] (setting [8]), 90% (active); in test [4] (at 50.0 µM), 93.6% (active). Moreover, the growth inhibition in test [5] (setting [7]) is 2%; in test [5] (setting [8]), 96% (active); in test [5] (at 50.0 µM) it was 89% (active); in test [6] (setting [7]) it was 58%; in test [6] (setting [8]), 97% (active); in test [6] (at 50.0 µM), 96.2% (active).
